Compound activity deposited in PubChem BioAssay by National Center for Advancing Translational Sciences (NCATS).
The entries come from a sample that favours hits as a whole.
p53null 39C tox: selectivity test: cytotoxicity in p53 null cells, nonpermissive temperature; hit rate 0.97% among 55,000; H1299 p53-null (neo) cells, 39C, ATPlite viability, 24 h; Potency, µM (doses to about 46.1 µM), hits mostly cytotoxic; AID 904; also: nearly all actives have a fitted effect of over 50% in size
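Cells seeded at 600/well, 37C overnight. Compound added (up to 46 uM), plates shifted to 39C for 24 hr. ATPlite added, luminescence read after 20 min at room temperature.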
OvCa metastasis: inhibitors of ovarian cancer cell adhesion and invasion in omental model; SKOV3ip1-GFP adhesion/invasion on 3D omental model, fluorescence; Potency, µM (highest dose often 45.8 µM), actives largely listed as inhibitors; hit rate 0.1% among 46,000; also: nearly all actives have a fitted effect of over 65% in size
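Primary human omental fibroblast/mesothelial 3D culture pre-formed 48 h. SKOV3ip1-GFP cells added with compounds (0.36-46 umol/L), incubated 2 h RT/16 h 37 C, fixed; GFP cells quantified at 488/509 nm.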
NTMT1 inh: inhibitors of human N-terminal methyltransferase NTMT1; Q9BV86; NTMT1 MTase-Glo SAH luminescence, purified enzyme; Potency, µM (top dose mostly 114 µM), most hits filed as inhibitors; hit rate 2.5% among 59,000; also: nearly all actives have a fitted effect of over 65% in size
Target sequence (Q9BV86 whole entry, looked up): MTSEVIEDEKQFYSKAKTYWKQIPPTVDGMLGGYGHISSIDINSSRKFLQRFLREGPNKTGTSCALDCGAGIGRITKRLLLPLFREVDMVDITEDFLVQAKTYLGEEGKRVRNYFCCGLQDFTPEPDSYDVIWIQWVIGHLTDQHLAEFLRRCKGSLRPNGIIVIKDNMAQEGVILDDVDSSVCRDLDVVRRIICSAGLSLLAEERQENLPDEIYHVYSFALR
FH mod: Identification of activators of human fumarate hydratase by quantitative high-throughput screening. Fumarate hydratase, mitochondrial (Homo sapiens), P07954. FH coupled MDH/diaphorase resazurin fluorescence, 15 min. Potency, µM (highest dose often 79.9 µM), hits mostly inhibitors. hit rate 0.22% among 54,000; also: the screen sought activators but most active calls are inhibition curves; nearly all actives have a fitted effect of over 45% in size
p53null 32C tox: p53 null cell cytotoxicity, permissive temperature; H1299-neo p53 null cells, ATP luminescence, 24 h, 32C; Potency, µM (highest dose often 46.1 µM), usual class: cytotoxic; hit rate 0.62% among 55,000; also: nearly all actives have a fitted effect of over 55% in size
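H1299-neo, 600 cells/well; overnight 37C; cpd up to 46 uM, 24 h at 32C; ATPlite luminescence after 20 min RT; normalized to DMSO (0%) and tamoxifen 100 uM (100% kill); Hill-fit AC50.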
Of the large screens only hits and unclear results are named; the others gave an inactive call; ! = repeats disagree; [ ] = another dose, or the depositor's remark. Calls follow the shape of the dose curve; as a rule, active = well fitted curve in the direction sought with a large enough effect; inconclusive = small, poorly fitted or top-dose-only effect, or another doubt; inactive = no such curve, though single readings can be large; an effect the other way counts as inactive or inconclusive.

Cc1cc(C(C#N)c2ccc(Cl)cc2)c(Cl)cc1NC(=O)c1cc(I)cc(I)c1O (centres undefined)	NTMT1 inh 17.8µM!, FH mod inconclusive (no result: p53null 39C tox, OvCa metastasis, p53null 32C tox)
COc1cc(NS(=O)(=O)c2ccc(NC(=O)c3ccc(OC)c(Br)c3)cc2)nc(OC)n1	FH mod inconclusive
CCN(CCCNC(=O)c1cc2cc3ccc(OC)cc3nc2s1)c1ccccc1	p53null 39C tox inconclusive, OvCa metastasis inconclusive, NTMT1 inh 89.1µM
COc1ccc(NC(=O)Nc2nnc(C)s2)cc1	none
CCN(CCCNC(=O)c1cc2cc3ccc(OC)cc3nc2s1)c1cccc(C)c1	p53null 39C tox inconclusive, NTMT1 inh 79.4µM, p53null 32C tox inconclusive
Oc1ccc(NCc2ccccc2OCc2ccccc2Cl)cc1	NTMT1 inh 44.7µM, FH mod inconclusive
O=C1CC(c2nc3ccccc3n2CCC2CCCCC2)CN1c1ccccc1Cl (centres undefined)	p53null 39C tox 15.8µM, p53null 32C tox inconclusive
O=C(COc1ccc(Br)cc1Cl)Nc1ncn[nH]1	p53null 39C tox inconclusive, p53null 32C tox inconclusive
CCc1cccc(C)c1NC(=O)CCS(=O)(=O)c1ccc2c(c1)oc(=O)n2C	NTMT1 inh 39.8µM
CCCCN(C)C(=O)Cn1nc(-c2ccc(OC)cc2)ccc1=O	none (no result: p53null 39C tox, OvCa metastasis, FH mod, p53null 32C tox)
O=C(O)C1(Cc2cccc(Nc3nccs3)n2)CCC(Oc2cccc(Cl)c2F)CC1 (centres undefined)	NTMT1 inh 28.2µM (no result: p53null 39C tox, p53null 32C tox)
CC(=O)Nc1ccc2nc(SCc3ccccc3)sc2c1	FH mod inconclusive
Cc1ccc(C2=NN(CC(=O)N(C)C(C)c3ccco3)C(=O)C2)cc1 (centres undefined)	none (no result: p53null 39C tox, OvCa metastasis, FH mod, p53null 32C tox)
NC(=O)c1cccc2cn(-c3ccc([C@@H]4CCCNC4)cc3)nc12	NTMT1 inh 31.6µM! (no result: p53null 39C tox, p53null 32C tox)
COc1ccc(C(=O)Nc2nnc(C)s2)cc1	p53null 39C tox inconclusive, p53null 32C tox 10µM
NCC1OC(OC2C(O)[C@@H](OC3C(O)C(N)CC(N)C3OC3OC(CO)C(O)C(O)C3N)O[C@@H]2CO)C(N)C(O)C1O (some centres undefined)	none (no result: p53null 39C tox, OvCa metastasis, NTMT1 inh, p53null 32C tox)
N[C@@H](Cc1cc(I)c(O)c(I)c1)C(=O)O	NTMT1 inh 14.1µM (no result: p53null 39C tox, OvCa metastasis, p53null 32C tox)
Nc1nc(Cl)nc2c1ncn2[C@@H]1O[C@H](CO)C(O)[C@H]1O (some centres undefined)	none (no result: p53null 39C tox, OvCa metastasis, NTMT1 inh, p53null 32C tox)
CCc1ccc(Nc2nc(N)nc(CSc3nc4ccccc4s3)n2)cc1	p53null 39C tox inconclusive, NTMT1 inh 89.1µM, FH mod inconclusive
CCOc1ccccc1N1CC(c2nc3ccccc3n2CCOc2ccc(C(C)(C)C)cc2)CC1=O (centres undefined)	p53null 39C tox 20µM, p53null 32C tox inconclusive
O=c1c(O)c(-c2ccc(O)cc2)oc2cc(O)cc(O)c12	NTMT1 inh inconclusive (no result: p53null 39C tox, p53null 32C tox)
Cc1ccc(OCCn2c(CCNC(=O)c3ccc(Br)o3)nc3ccccc32)cc1	none (no result: p53null 39C tox, OvCa metastasis, FH mod, p53null 32C tox)
CCOc1ccccc1N1CC(c2nc3ccccc3n2CCCCOc2cc(C)ccc2C)CC1=O (centres undefined)	p53null 39C tox 12.6µM, NTMT1 inh 89.1µM, p53null 32C tox inconclusive
COc1ccc(/C=C/C(=O)Nc2sc(C)c(C)c2C(=O)O)cc1	p53null 39C tox 0.794µM, NTMT1 inh inconclusive, p53null 32C tox 3.16µM
CCCCCCCCCC(=O)N[C@@H](Cc1c[nH]c2ccccc12)C(=O)N[C@H](CC(N)=O)C(=O)N[C@@H](CC(=O)O)C(=O)N[C@@H]1C(=O)NCC(=O)N[C@@H](CCCN)C(=O)N[C@@H](CC(=O)O)C(=O)N[C@H](C)C(=O)N[C@@H](CC(=O)O)C(=O)NCC(=O)N[C@H](CO)C(=O)N[C@@H]([C@@H](C)CC(=O)O)C(=O)N[C@@H](CC(=O)c2ccccc2N)C(=O)O[C@@H]1C	none (no result: p53null 39C tox, p53null 32C tox)
COc1ccc(C(=O)Nc2cc(OC)nc(OC)n2)cc1	p53null 39C tox 12.6µM, p53null 32C tox 11.2µM (no result: OvCa metastasis, NTMT1 inh, FH mod)
C[C@@H]1CC(=O)Nc2cccc(-c3ccc4c(c3)c(-c3cnn(C)c3)nn4C)c2N1	none (no result: p53null 39C tox, OvCa metastasis, FH mod, p53null 32C tox)
O=C(O)C(Cc1cc(I)c(O)c(I)c1)c1ccccc1 (centres undefined)	NTMT1 inh inconclusive (no result: p53null 39C tox, OvCa metastasis, p53null 32C tox)
CCOC(=O)c1sc(NC(=O)/C=C/c2ccc(OCC)cc2)c(C(=O)OCC)c1C	none
Cc1ccc(CNC(=O)c2ccc(NC(=O)c3nsc4ccccc34)cc2)cc1	none
Cc1ccc(/C=C/c2nc3ccccc3[nH]2)cc1	p53null 39C tox 1.58µM, OvCa metastasis inconclusive, NTMT1 inh 5.01µM, p53null 32C tox 0.398µM
CCc1ccc(OCC(=O)Nc2ncn[nH]2)c(Br)c1	p53null 39C tox 1.26µM, p53null 32C tox 2µM
Cc1ccccc1CNC(=O)c1ccc(NC(=O)c2nsc3ccccc23)cc1	p53null 39C tox inconclusive, p53null 32C tox inconclusive
N#CN1CCC[C@@H](n2nc(-c3ccc(Oc4ccc(F)cc4F)cc3)c(C(N)=O)c2N)C1	none (no result: p53null 39C tox, OvCa metastasis, p53null 32C tox)
